The whole screen tested about 50,000 compounds, of which about 800 (1.6%) showed an effect of 50% or more. For the sample, strong results were picked, then their nearest neighbours and some compounds at random.
target: Bcl-2-like protein 10 (Homo sapiens) (UniProt Q9HD36); experiment: TR3 peptide-Bcl-B binding displacers, biochemical primary FP assay, phenotype converters (AID 1240); details: GST-Bcl-B / FITC-TR3 peptide fluorescence polarization; stronger effect = higher value; compound at 3.75 mg/L;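 further: 0% = Bcl-B with tracer peptide and DMSO and 100% = tracer peptide lacking Bcl-B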
Sequence (Q9HD36 whole entry, looked up): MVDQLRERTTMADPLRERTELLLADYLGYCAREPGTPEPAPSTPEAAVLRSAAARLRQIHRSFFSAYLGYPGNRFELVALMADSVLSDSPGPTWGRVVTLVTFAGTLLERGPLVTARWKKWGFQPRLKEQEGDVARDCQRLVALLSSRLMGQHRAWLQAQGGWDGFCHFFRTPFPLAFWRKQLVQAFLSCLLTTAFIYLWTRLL

SMILES | displacement [%]
Cc1ccc(Nc2ccc([N+](=O)[O-])ccc2=O)cc1 | 136
CN1C(=O)/C(=C\c2ccc(OCc3cccc4ccccc34)cc2)SC1=S | -0.8
O=c1/c(=C/c2ccccn2)sc2nc3ccccc3n12 | 102
O=C1c2ccccc2NC(c2ccc(-c3ccccc3[N+](=O)[O-])o2)N1c1ccccc1 (centres undefined) | 16.8
Cc1ccc(CNC(=O)C(=O)NC(C)C)cc1 | 4.4
COc1cccc(CN2CCN(C(=O)c3ccccc3OC)CC2)c1 | -15.8
CNc1cc([N+](=O)[O-])ccc1N/C=C\C(=O)c1ccc2c(c1)OCO2 | 97.2
CCc1nnc(NC(=O)C2CCCC2)s1 | -7.8
Cc1nn(-c2ccccc2)c(C)c1/C=N/O | 3.2
CC(=NCc1ccccc1)c1c(C)[nH]n(-c2nc3ccccc3s2)c1=O | 12.2
CC(C)C1=NN2C(=N)/C(=C/c3ccc(-c4cccc(C(=O)O)c4)o3)C(=O)N=C2S1 | -26.4
S=c1n(CN2CCOCC2)nnn1-c1ccccc1 | -5.3
O=c1[nH]c(=S)[nH]c(O)c1C=Nc1cc(Cl)ccc1O | 3.2
CCn1cc(C(=O)NN)c(=O)c2cc(F)c(N3CCCCC3)cc21 | 17.4
N#Cc1c(-c2ccc(Br)cc2)cc(-c2ccco2)c(C#N)c1N | 76.9
O=c1oc(/C=C\c2ccccc2)nc2ccc(Br)cc12 | 10.7
O=C1NC(=O)/C(=C\c2ccc(Oc3ccc(C(F)(F)F)cc3[N+](=O)[O-])c(Cl)c2)S1 | 5.5
COC(=O)c1ccc(C(=O)OC)c(NC(=O)COc2ccccc2[N+](=O)[O-])c1 | 66.9
Cc1cc(=O)oc2c1c(C)nn2-c1ccc(Br)cc1 | 2.1
C=CCN1C(=O)/C(=C\c2ccc(O)cc2)C(=O)NC1=S | -14.8
COc1ccc(/C=C/C(=O)NCc2ccc(C)cc2)cc1OC | 9.4
C/C(=N\NC(=O)c1ccncc1)c1ccco1 | -4.8
O=C1/C(=C/Nc2ccccc2NS(=O)(=O)c2ccccc2)CCc2ccccc21 | 10.4
COc1ccc(-n2nc3ccc(NC(=O)COc4ccccc4Cl)cc3n2)cc1 | 19.9
O=C1OC(c2ccccc2Br)=N/C1=C\c1cc2c(cc1Cl)OCO2 | 116

SMILES | displacement [%]
O=C1C(=Cc2ccc(-c3ccccc3[N+](=O)[O-])o2)C(=O)c2ccccc21 | -3.3
CCCN=C(C)c1c(C)[nH]n(-c2nc3ccccc3s2)c1=O | 68.8
Cc1ccc(N2C(=O)NC(=O)/C(=C\c3ccc(N(C)C)o3)C2=O)cc1 | -134
CN1C(=O)NC(=O)/C(=C\c2ccc(Cl)cc2Cl)C1=O | 3.8
COc1ccc(-c2cc(C(=O)Nc3ccccc3OC)c3ccccc3n2)cc1 | 14.2
CCOC(=O)C1=C(C)N=c2s/c(=C\c3ccc(N(CC)CC)o3)c(=O)n2C1c1ccc(OC)c(OC)c1 (centres undefined) | -25
O=[N+]([O-])c1ccc(C[n+]2cc(-c3ccc(Cl)c(Cl)c3)n3c2CCC3)cc1 | 9.6
CCOC(=O)C1=C(C)N=c2s/c(=C\c3ccc(C(C)=O)cc3)c(=O)n2C1c1ccccc1 (centres undefined) | 76.2
COc1ccc(C(=O)/C=C/c2ccc(/C=C/C(=O)c3ccc(OC)cc3)cc2)cc1 | 19.1
COC(=O)C1=C(C)N(c2ccccc2)C(=O)/C1=C\c1ccc(C(=O)OC)cc1 | 130
CC(=O)NC1=NC(=O)/C(=C\c2ccc(C(C)(C)C)cc2)S1 | 11.4
Cc1ccc(/C=C(/C#N)C(=O)Nc2cccc(Br)c2)o1 | -37.3
COCCNC(=O)c1nn2c(C(F)(F)F)cc(-c3ccc(OC)cc3)nc2c1Cl | -2.4
CCN(CC)c1ccc(/C=C2/C(=O)NN(c3ccc(C)c(Cl)c3)C2=O)c(O)c1 | 59.2
Cc1c(NC(=O)CSc2nnc(-c3cccc(F)c3)n2-c2ccccc2)c(=O)n(-c2ccccc2)n1C | 13.4
COc1ccc(N(CC(=O)N2CCN(c3ccccc3OC)CC2)S(=O)(=O)c2ccccc2)c(OC)c1 | 8.6
CCOC(=O)C1=C(C)N=c2s/c(=C\c3ccc(OCC)cc3)c(=O)n2C1c1ccccc1 (centres undefined) | -1
O=C(Nc1ccc2oc(-c3ccccc3)nc2c1)c1ccc(-c2ccc([N+](=O)[O-])cc2)o1 | 22.1
COc1ccc(NC(=O)CSCCc2ccccn2)c([N+](=O)[O-])c1 | 10.5
CCCC(=O)Nc1ccc(-c2nc3cc(C)c(C)cc3o2)cc1 | 14.7
Cc1ccc(N(CC(=O)NCCc2ccccc2)S(C)(=O)=O)cc1Cl | 19.2
Cc1occc1C(=O)N/N=C/c1ccc(O)cc1O | 78.5
COc1ccc(-c2ccc(-c3nnc(-c4cccc(C)c4)o3)cc2)cc1 | -5.4
Cc1ccc([N+](=O)[O-])cc1-c1ccc(/C=C(\C#N)c2nc3ccccc3[nH]2)o1 | -0.7
CNc1cc([N+](=O)[O-])ccc1N/C=C\C(=O)c1ccc2ccccc2c1 | 14.1

SMILES | displacement [%]
O=C(/C=C/c1ccc(-c2ccccc2)o1)c1ccc(F)cc1 | 54.3
CCOC(=O)C1=C(C)NC(C)=C(C(=O)OCC)C1c1cccs1 | -5.1
CCOc1cc(/C=C2\SC(=S)N(CCOC)C2=O)ccc1O | 89.2
COc1ccc(C(=O)O/N=C(\N)c2ccccc2)cc1 | -9.3
C/C(=N\N1CCN(c2ccccc2)CC1)c1ccc(F)cc1 | -8.7
COc1ccc(-c2nc(NC(=O)c3ccccc3F)sc2-c2ccc([N+](=O)[O-])cc2)cc1 | 13.6
CCn1cc(/C=C2\C(=O)NC(=O)N(c3ccccc3)C2=O)c2ccccc21 | 25.2
COc1ccc(CNC(=O)Cc2ccc(Br)cc2)cc1 | 0
CC(=O)N1CCN(c2ccc(C(=O)c3ccccc3)cc2F)CC1 | 0.4
O=C(c1ccccc1Cl)N1CCN(c2nc(-c3ccccc3)c3cc(Br)ccc3n2)CC1 | -5.8
CCOc1cc(C(=S)N2CCOCC2)cc(Br)c1OC(=O)c1ccc(Cl)cc1Cl | 14.1
Cc1ccccc1C(=O)N1CCN(c2nc3ccc([N+](=O)[O-])cc3s2)CC1 | 161
C=CCOc1ccccc1/C=C1\N=C(c2ccc(C)cc2)OC1=O | -2.1
Cc1ccc(/C=C2\SC(=S)N(CCC(=O)Nc3nccs3)C2=O)cc1 | 19.4
O=C(/C=C/c1ccc(-c2cccc(Br)c2)o1)c1ccco1 | 11.8
COC(=O)c1sccc1NC(=O)c1cc(-c2ccc(OC)cc2OC)nc2ccccc12 | 16.4
C#CCOC(=O)/C(=C/c1ccc(F)cc1)NC(C)=O | -8.4
COc1ccc(OC)c(N(CC(=O)N/N=C/c2ccc(OC3CSC3)cc2)S(=O)(=O)c2ccccc2)c1 | 7.5
CCN(CC)CCNC(=O)c1ccc(Cl)c(Cl)c1 | -5.2
O=C1OC(/C=C/c2ccccc2)=NC/1=C/c1cccc([N+](=O)[O-])c1 | 98.4
COC(=O)c1cc(C(=O)Nc2ccccn2)cc([N+](=O)[O-])c1 | -1.3
N=C(SC1CC(=O)N(c2ccccc2Cl)C1=O)N1N=C(c2cccs2)CC1c1ccc(Br)cc1 (centres undefined) | 1.4
O=C1/C(=C/C2CC=CCC2)SC(=S)N1C1CCS(=O)(=O)C1 (centres undefined) | 9.6
Cc1cc(/C=C2\C(=O)NC(=S)N(c3cccc(Cl)c3Cl)C2=O)c(C)n1C | 0.8

— PubChem BioAssay AID1240 (Sanford-Burnham Center for Chemical Genomics, 2008)
